Experimental data published in publication PMC8384837, “Expanding the binding specificity for RNA recognition by a PUF domain”.

Legend:
Experiment in all cases: yeast three-hybrid, YBZ-1, SC-Leu-His + 0.5 mM 3-AT, 4 days
Settings in all cases: tags: N-Gal4 AD-HA kept; label: inside an RPR1-promoter hybrid RNA with tandem MS2 sites; ssRNA
PUM1 PUF domain R2-EWD = PUM1 PUF domain R2-EWD (Homo sapiens, UniProt Q14671 828-1176, N899E;Y900W;Q903D)
How it was run: (§1)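 Each repeat of the Pumilio-1 PUF domain was randomized at its three base-contacting residues, and these libraries were co-expressed from a centromeric plasmid with matching RNA elements in strain YBZ-1. After four days on SC-Leu (input) or SC-Leu-His + 0.5 mM 3-AT (selection), the repeat regions were PCR-amplified and Illumina-sequenced. The interaction score compares variant frequency between input and selection as a log change, computed in log2 with a pseudocount of 1 for absent variants.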

PUM1 PUF domain R1-KCS = PUM1 PUF domain R1-KCS (Homo sapiens, UniProt Q14671 828-1176, S863K;R864C;Q867S)
PUM1 PUF domain R1-KCS, sequence (Q14671 828-1176 S863K/R864C/Q867S): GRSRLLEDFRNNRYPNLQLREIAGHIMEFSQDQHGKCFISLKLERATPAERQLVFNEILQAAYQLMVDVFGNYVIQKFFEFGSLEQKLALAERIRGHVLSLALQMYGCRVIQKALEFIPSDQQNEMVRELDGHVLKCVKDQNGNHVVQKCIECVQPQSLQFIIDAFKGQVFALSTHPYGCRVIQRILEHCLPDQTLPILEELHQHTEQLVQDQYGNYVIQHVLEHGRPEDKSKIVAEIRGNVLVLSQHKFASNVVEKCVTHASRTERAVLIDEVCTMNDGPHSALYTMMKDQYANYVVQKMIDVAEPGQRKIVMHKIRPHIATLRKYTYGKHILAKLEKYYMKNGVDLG
How it was run: as §1

PUM1 PUF domain R8-FFK = PUM1 PUF domain R8-FFK (Homo sapiens, UniProt Q14671 828-1176, N1122F;Y1123F;Q1126K)
PUM1 PUF domain R8-FFK, sequence (Q14671 828-1176 N1122F/Y1123F/Q1126K): as the sequence (Q14671 828-1176 S863K/R864C/Q867S) above, with K36S, C37R, S40Q, N295F, Y296F, Q299K counted along it
How it was run: as §1

PUM1 PUF domain R5-FHS = PUM1 PUF domain R5-FHS (Homo sapiens, UniProt Q14671 828-1176, C1007F;R1008H;Q1011S)
PUM1 PUF domain R5-FHS, sequence (Q14671 828-1176 C1007F/R1008H/Q1011S): as the sequence (Q14671 828-1176 S863K/R864C/Q867S) above, with K36S, C37R, S40Q, C180F, R181H, Q184S counted along it
How it was run: as §1

PUM1 PUF domain R5-KHS = PUM1 PUF domain R5-KHS (Homo sapiens, UniProt Q14671 828-1176, C1007K;R1008H;Q1011S)
How it was run: as §1

PUM1 PUF domain R4-ARC = PUM1 PUF domain R4-ARC (Homo sapiens, UniProt Q14671 828-1176, N971A;H972R;Q975C)
PUM1 PUF domain R4-ARC, sequence (Q14671 828-1176 N971A/H972R/Q975C): as the sequence (Q14671 828-1176 S863K/R864C/Q867S) above, with K36S, C37R, S40Q, N144A, H145R, Q148C counted along it
How it was run: as §1

PUM1 PUF domain R4-ANL = PUM1 PUF domain R4-ANL (Homo sapiens, UniProt Q14671 828-1176, N971A;H972N;Q975L)
How it was run: as §1

PUM1 PUF domain R4-SPR = PUM1 PUF domain R4-SPR (Homo sapiens, UniProt Q14671 828-1176, N971S;H972P;Q975R)
How it was run: as §1

PUM1 PUF domain R4-WGS = PUM1 PUF domain R4-WGS (Homo sapiens, UniProt Q14671 828-1176, N971W;H972G;Q975S)
How it was run: as §1

PUM1 PUF domain R3-LWR = PUM1 PUF domain R3-LWR (Homo sapiens, UniProt Q14671 828-1176, C935L;R936W;Q939R)
PUM1 PUF domain R3-LWR, sequence (Q14671 828-1176 C935L/R936W/Q939R): as the sequence (Q14671 828-1176 S863K/R864C/Q867S) above, with K36S, C37R, S40Q, C108L, R109W, Q112R counted along it
How it was run: as §1

PUM1 PUF domain R3-LWA = PUM1 PUF domain R3-LWA (Homo sapiens, UniProt Q14671 828-1176, C935L;R936W;Q939A)
PUM1 PUF domain R3-LWA, sequence (Q14671 828-1176 C935L/R936W/Q939A): as the sequence (Q14671 828-1176 S863K/R864C/Q867S) above, with K36S, C37R, S40Q, C108L, R109W, Q112A counted along it
How it was run: as §1

PUM1 PUF domain R3-GWA = PUM1 PUF domain R3-GWA (Homo sapiens, UniProt Q14671 828-1176, C935G;R936W;Q939A)
PUM1 PUF domain R3-GWA, sequence (Q14671 828-1176 C935G/R936W/Q939A): as the sequence (Q14671 828-1176 S863K/R864C/Q867S) above, with K36S, C37R, S40Q, C108G, R109W, Q112A counted along it
How it was run: as §1

PUM1 PUF domain R3-RRT = PUM1 PUF domain R3-RRT (Homo sapiens, UniProt Q14671 828-1176, C935R;Q939T)
PUM1 PUF domain R3-RRT, sequence (Q14671 828-1176 C935R/Q939T): as the sequence (Q14671 828-1176 S863K/R864C/Q867S) above, with K36S, C37R, S40Q, C108R, Q112T counted along it
How it was run: as §1

PUM1 PUF domain R7-RRW = PUM1 PUF domain R7-RRW (Homo sapiens, UniProt Q14671 828-1176, S1079R;N1080R;E1083W)
PUM1 PUF domain R7-RRW, sequence (Q14671 828-1176 S1079R/N1080R/E1083W): as the sequence (Q14671 828-1176 S863K/R864C/Q867S) above, with K36S, C37R, S40Q, S252R, N253R, E256W counted along it
How it was run: as §1

PUM1 PUF domain R7-LST = PUM1 PUF domain R7-LST (Homo sapiens, UniProt Q14671 828-1176, S1079L;N1080S;E1083T)
PUM1 PUF domain R7-LST, sequence (Q14671 828-1176 S1079L/N1080S/E1083T): as the sequence (Q14671 828-1176 S863K/R864C/Q867S) above, with K36S, C37R, S40Q, S252L, N253S, E256T counted along it
How it was run: as §1

PUM1 PUF domain R4-AQY = PUM1 PUF domain R4-AQY (Homo sapiens, UniProt Q14671 828-1176, N971A;H972Q;Q975Y)
How it was run: as §1

PUM1 PUF domain R4-AYP = PUM1 PUF domain R4-AYP (Homo sapiens, UniProt Q14671 828-1176, N971A;H972Y;Q975P)
How it was run: as §1

PUM1 PUF domain R5-KER = PUM1 PUF domain R5-KER (Homo sapiens, UniProt Q14671 828-1176, C1007K;R1008E;Q1011R)
PUM1 PUF domain R5-KER, sequence (Q14671 828-1176 C1007K/R1008E/Q1011R): as the sequence (Q14671 828-1176 S863K/R864C/Q867S) above, with K36S, C37R, S40Q, C180K, R181E, Q184R counted along it
How it was run: as §1

PUM1 PUF domain R5-CGR = PUM1 PUF domain R5-CGR (Homo sapiens, UniProt Q14671 828-1176, R1008G;Q1011R)
PUM1 PUF domain R5-CGR, sequence (Q14671 828-1176 R1008G/Q1011R): as the sequence (Q14671 828-1176 S863K/R864C/Q867S) above, with K36S, C37R, S40Q, R181G, Q184R counted along it
How it was run: as §1

PUM1 PUF domain R5-NPR = PUM1 PUF domain R5-NPR (Homo sapiens, UniProt Q14671 828-1176, C1007N;R1008P;Q1011R)
How it was run: as §1

PUM1 PUF domain R2-EWD, sequence (Q14671 828-1176 N899E/Y900W/Q903D): as the sequence (Q14671 828-1176 S863K/R864C/Q867S) above, with K36S, C37R, S40Q, N72E, Y73W, Q76D counted along it

Sequence: GGCUAGAACUAGUGGAUCCCCCGGCGCCCGGCGGCUCGAGCCCGGGUAAGUGUAAAGAGUCUGCAUGCCGCCGGGCGCCAUGCCUGCAGGUCGACUCUAGAAAACAUG
- binding signal (PUM1 PUF domain R2-EWD): 9.68 log2 enrichment (interaction score)

Sequence: GGCUAGAACUAGUGGAUCCCCCGGCGCCCGGCGGCUCGAGCCCGGGUAAGUGUAAAUUGUCUGCAUGCCGCCGGGCGCCAUGCCUGCAGGUCGACUCUAGAAAACAUG
- binding signal (PUM1 PUF domain R1-KCS): 4.89 log2 enrichment (interaction score)

Sequence: GGCUAGAACUAGUGGAUCCCCCGGCGCCCGGCGGCUCGAGCCCGGGUAAGCGUAAAUAGUCUGCAUGCCGCCGGGCGCCAUGCCUGCAGGUCGACUCUAGAAAACAUG
- binding signal (PUM1 PUF domain R8-FFK): 3.27 log2 enrichment (interaction score)

Sequence: GGCUAGAACUAGUGGAUCCCCCGGCGCCCGGCGGCUCGAGCCCGGGUAAGUGUGAAUAGUCUGCAUGCCGCCGGGCGCCAUGCCUGCAGGUCGACUCUAGAAAACAUG
- binding signal (PUM1 PUF domain R5-FHS): 2.39 log2 enrichment (interaction score)
- binding signal (PUM1 PUF domain R5-KHS): 2.1 log2 enrichment (interaction score)

Sequence: GGCUAGAACUAGUGGAUCCCCCGGCGCCCGGCGGCUCGAGCCCGGGUAAGUGUAUAUAGUCUGCAUGCCGCCGGGCGCCAUGCCUGCAGGUCGACUCUAGAAAACAUG
- binding signal (PUM1 PUF domain R4-ARC): 1.56 log2 enrichment (interaction score)
- binding signal (PUM1 PUF domain R4-ANL): 2.71 log2 enrichment (interaction score)
- binding signal (PUM1 PUF domain R4-SPR): 3.12 log2 enrichment (interaction score)
- binding signal (PUM1 PUF domain R4-WGS): 5.21 log2 enrichment (interaction score)

Sequence: GGCUAGAACUAGUGGAUCCCCCGGCGCCCGGCGGCUCGAGCCCGGGUAAGUGUAAUUAGUCUGCAUGCCGCCGGGCGCCAUGCCUGCAGGUCGACUCUAGAAAACAUG
- binding signal (PUM1 PUF domain R3-LWR): 4.17 log2 enrichment (interaction score)
- binding signal (PUM1 PUF domain R3-LWA): 4.71 log2 enrichment (interaction score)
- binding signal (PUM1 PUF domain R3-GWA): 1.14 log2 enrichment (interaction score)
- binding signal (PUM1 PUF domain R3-RRT): 3.01 log2 enrichment (interaction score)

Sequence: GGCUAGAACUAGUGGAUCCCCCGGCGCCCGGCGGCUCGAGCCCGGGUAAGUGUAAGUAGUCUGCAUGCCGCCGGGCGCCAUGCCUGCAGGUCGACUCUAGAAAACAUG
- binding signal (PUM1 PUF domain R3-LWR): 5.5 log2 enrichment (interaction score)
- binding signal (PUM1 PUF domain R3-LWA): 5.58 log2 enrichment (interaction score)
- binding signal (PUM1 PUF domain R3-GWA): 2.87 log2 enrichment (interaction score)

Sequence: GGCUAGAACUAGUGGAUCCCCCGGCGCCCGGCGGCUCGAGCCCGGGUAAGUGUACAUAGUCUGCAUGCCGCCGGGCGCCAUGCCUGCAGGUCGACUCUAGAAAACAUG
- binding signal (PUM1 PUF domain R4-ARC): 0.97 log2 enrichment (interaction score)
- binding signal (PUM1 PUF domain R4-ANL): 1.38 log2 enrichment (interaction score)
- binding signal (PUM1 PUF domain R4-SPR): 2.73 log2 enrichment (interaction score)
- binding signal (PUM1 PUF domain R4-WGS): 2.86 log2 enrichment (interaction score)

Sequence: GGCUAGAACUAGUGGAUCCCCCGGCGCCCGGCGGCUCGAGCCCGGGUAAGUUUAAAUAGUCUGCAUGCCGCCGGGCGCCAUGCCUGCAGGUCGACUCUAGAAAACAUG
- binding signal (PUM1 PUF domain R7-RRW): 4.75 log2 enrichment (interaction score)
- binding signal (PUM1 PUF domain R7-LST): 3.64 log2 enrichment (interaction score)

Sequence: GGCUAGAACUAGUGGAUCCCCCGGCGCCCGGCGGCUCGAGCCCGGGUAAGUGUAAAUCGUCUGCAUGCCGCCGGGCGCCAUGCCUGCAGGUCGACUCUAGAAAACAUG
- binding signal (PUM1 PUF domain R1-KCS): 4.55 log2 enrichment (interaction score)

Sequence: GGCUAGAACUAGUGGAUCCCCCGGCGCCCGGCGGCUCGAGCCCGGGUAAGUGUAAAUAGUCUGCAUGCCGCCGGGCGCCAUGCCUGCAGGUCGACUCUAGAAAACAUG
- binding signal (PUM1 PUF domain R5-FHS): 2.12 log2 enrichment (interaction score)
- binding signal (PUM1 PUF domain R3-LWR): 2.03 log2 enrichment (interaction score)
- binding signal (PUM1 PUF domain R3-LWA): 2.61 log2 enrichment (interaction score)
- binding signal (PUM1 PUF domain R4-ARC): 5.53 log2 enrichment (interaction score)
- binding signal (PUM1 PUF domain R3-GWA): 3.32 log2 enrichment (interaction score)
- binding signal (PUM1 PUF domain R5-KHS): 2.33 log2 enrichment (interaction score)
- binding signal (PUM1 PUF domain R4-AQY): 3.35 log2 enrichment (interaction score)
- binding signal (PUM1 PUF domain R4-AYP): 7.85 log2 enrichment (interaction score)
- binding signal (PUM1 PUF domain R4-WGS): 3.11 log2 enrichment (interaction score)

Sequence: GGCUAGAACUAGUGGAUCCCCCGGCGCCCGGCGGCUCGAGCCCGGGUAAGUGUCAAUAGUCUGCAUGCCGCCGGGCGCCAUGCCUGCAGGUCGACUCUAGAAAACAUG
- binding signal (PUM1 PUF domain R5-FHS): 1.75 log2 enrichment (interaction score)
- binding signal (PUM1 PUF domain R5-KER): 2.91 log2 enrichment (interaction score)
- binding signal (PUM1 PUF domain R5-KHS): 4.98 log2 enrichment (interaction score)
- binding signal (PUM1 PUF domain R5-CGR): 4.13 log2 enrichment (interaction score)
- binding signal (PUM1 PUF domain R5-NPR): 4.07 log2 enrichment (interaction score)

Sequence: GGCUAGAACUAGUGGAUCCCCCGGCGCCCGGCGGCUCGAGCCCGGGUAAGUCUAAAUAGUCUGCAUGCCGCCGGGCGCCAUGCCUGCAGGUCGACUCUAGAAAACAUG
- binding signal (PUM1 PUF domain R7-RRW): 4.3 log2 enrichment (interaction score)

Sequence: GGCUAGAACUAGUGGAUCCCCCGGCGCCCGGCGGCUCGAGCCCGGGUAAGUGUUAAUAGUCUGCAUGCCGCCGGGCGCCAUGCCUGCAGGUCGACUCUAGAAAACAUG
- binding signal (PUM1 PUF domain R5-FHS): 0.94 log2 enrichment (interaction score)
- binding signal (PUM1 PUF domain R5-KHS): 6.04 log2 enrichment (interaction score)
- binding signal (PUM1 PUF domain R5-NPR): 4.1 log2 enrichment (interaction score)
